# In paper PMC7862700, “An all-to-all approach to the identification of sequence-specific readers for epigenetic DNA modifications on cytosine”:
# Key:
# Assay in all cases: DAPPL (digital affinity profiling via proximity ligation, sequencing); 10 mM Tris-HCl pH 7.5, 50 mM NaCl, 1 mM DTT, 4% glycerol, room temperature, 30 min; GST-TFs on glutathione beads, 16-mer random dsDNA library, 0.1% formaldehyde crosslink after washing; high values mean tight binding
# [1] = target: T1, FLI1 (Homo sapiens, UniProt Q01543 1-452); settings: protein: recombinant; tags: N-terminal GST; dsDNA, one strand shown
# T1 sequence: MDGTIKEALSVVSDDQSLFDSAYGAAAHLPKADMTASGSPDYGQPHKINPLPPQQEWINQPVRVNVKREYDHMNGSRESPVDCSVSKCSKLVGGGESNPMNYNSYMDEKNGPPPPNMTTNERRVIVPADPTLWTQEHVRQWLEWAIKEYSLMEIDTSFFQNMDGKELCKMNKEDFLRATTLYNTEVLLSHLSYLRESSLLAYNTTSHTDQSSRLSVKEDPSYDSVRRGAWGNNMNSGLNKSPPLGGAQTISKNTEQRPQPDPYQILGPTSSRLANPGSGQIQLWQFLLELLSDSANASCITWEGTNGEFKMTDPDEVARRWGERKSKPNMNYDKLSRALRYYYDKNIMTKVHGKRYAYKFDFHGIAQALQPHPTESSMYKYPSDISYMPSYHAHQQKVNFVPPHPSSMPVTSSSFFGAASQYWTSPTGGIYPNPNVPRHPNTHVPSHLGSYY
# How it was run: (§1)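 Beads coated with glutathione captured GST-fused human transcription factors that had been expressed in yeast, and the factors were then given DNA barcodes and pooled with a tag-only sample. The pools were incubated with 200 nmole of a random double-stranded 16-mer DNA library in Tris/NaCl/DTT/glycerol buffer for 30 min at room temperature, washed, crosslinked with 0.1% formaldehyde and proximity-ligated with BsaI/T4 ligase at 37 °C for 1 h. PCR amplification and Illumina NextSeq500 sequencing came last. Binding signal is each hexamer's read frequency for a factor divided by its frequency for the tag-only sample.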
# [2] = target: T2, ELK1 (Homo sapiens, UniProt P19419 1-428); settings: protein: recombinant; tags: N-terminal GST; dsDNA, one strand shown
# T2 sequence: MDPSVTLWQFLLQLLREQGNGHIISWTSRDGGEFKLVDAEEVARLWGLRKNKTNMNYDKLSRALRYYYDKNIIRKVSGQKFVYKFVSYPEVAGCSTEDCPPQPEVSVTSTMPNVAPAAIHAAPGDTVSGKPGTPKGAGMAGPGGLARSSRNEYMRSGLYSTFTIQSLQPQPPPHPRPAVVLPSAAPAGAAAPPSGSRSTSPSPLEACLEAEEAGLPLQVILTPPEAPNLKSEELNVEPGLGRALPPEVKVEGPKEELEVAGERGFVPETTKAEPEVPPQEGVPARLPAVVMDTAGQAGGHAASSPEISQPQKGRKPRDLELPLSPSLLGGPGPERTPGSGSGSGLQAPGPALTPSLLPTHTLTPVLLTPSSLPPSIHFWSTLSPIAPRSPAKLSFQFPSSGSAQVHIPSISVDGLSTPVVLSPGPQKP
# How it was run: as §1
# [3] = target: T3, GABPA (Homo sapiens, UniProt Q06546 1-454); settings: protein: recombinant; tags: N-terminal GST; dsDNA, one strand shown
# T3 sequence: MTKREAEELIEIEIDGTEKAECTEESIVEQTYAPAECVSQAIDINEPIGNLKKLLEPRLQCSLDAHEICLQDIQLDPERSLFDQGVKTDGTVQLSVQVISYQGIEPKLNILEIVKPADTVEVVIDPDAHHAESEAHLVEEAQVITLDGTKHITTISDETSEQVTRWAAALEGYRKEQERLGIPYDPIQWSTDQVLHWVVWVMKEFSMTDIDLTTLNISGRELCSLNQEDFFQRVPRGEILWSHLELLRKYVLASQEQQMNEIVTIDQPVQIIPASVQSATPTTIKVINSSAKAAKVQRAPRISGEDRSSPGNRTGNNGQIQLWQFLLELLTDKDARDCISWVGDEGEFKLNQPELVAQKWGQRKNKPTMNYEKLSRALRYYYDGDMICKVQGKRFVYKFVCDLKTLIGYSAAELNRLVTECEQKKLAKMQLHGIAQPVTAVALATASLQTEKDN
# How it was run: as §1
# [4] = target: T4, ERG (Homo sapiens, UniProt P11308 1-479); settings: protein: recombinant; tags: N-terminal GST; dsDNA, one strand shown
# T4 sequence: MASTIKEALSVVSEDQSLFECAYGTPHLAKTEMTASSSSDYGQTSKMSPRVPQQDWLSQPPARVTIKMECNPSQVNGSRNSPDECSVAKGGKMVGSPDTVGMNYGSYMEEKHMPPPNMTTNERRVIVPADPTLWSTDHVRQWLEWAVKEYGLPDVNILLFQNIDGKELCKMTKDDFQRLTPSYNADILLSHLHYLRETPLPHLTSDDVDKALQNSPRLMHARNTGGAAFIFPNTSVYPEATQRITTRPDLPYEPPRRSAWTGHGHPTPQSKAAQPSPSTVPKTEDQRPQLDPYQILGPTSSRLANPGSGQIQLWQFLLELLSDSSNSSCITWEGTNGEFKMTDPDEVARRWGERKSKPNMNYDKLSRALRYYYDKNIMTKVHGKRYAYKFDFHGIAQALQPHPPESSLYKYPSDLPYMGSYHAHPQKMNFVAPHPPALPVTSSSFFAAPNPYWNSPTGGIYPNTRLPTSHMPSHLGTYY
# How it was run: as §1
# [5] = target: ELF1 (Homo sapiens, UniProt P32519 1-619); settings: protein: recombinant; tags: N-terminal GST; dsDNA, one strand shown
# How it was run: as §1
# [6] = target: T5, EHF (Homo sapiens, UniProt Q9NZC4 1-300); settings: protein: recombinant; tags: N-terminal GST; dsDNA, one strand shown
# T5 sequence: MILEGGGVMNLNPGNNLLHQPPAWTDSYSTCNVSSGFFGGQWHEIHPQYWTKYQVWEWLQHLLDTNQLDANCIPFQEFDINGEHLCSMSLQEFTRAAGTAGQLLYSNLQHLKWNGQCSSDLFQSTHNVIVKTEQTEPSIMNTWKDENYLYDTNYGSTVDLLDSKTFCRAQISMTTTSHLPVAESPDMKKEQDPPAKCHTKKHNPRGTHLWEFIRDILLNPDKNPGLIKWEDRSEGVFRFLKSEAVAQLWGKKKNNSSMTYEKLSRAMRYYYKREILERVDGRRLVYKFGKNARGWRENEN
# How it was run: as §1
# [7] = target: SPI1 (Homo sapiens, UniProt P17947 1-270); settings: protein: recombinant; tags: N-terminal GST; dsDNA, one strand shown
# How it was run: as §1
# [8] = target: SPIB (Homo sapiens, UniProt Q01892 1-262); settings: protein: recombinant; tags: N-terminal GST; dsDNA, one strand shown
# How it was run: as §1
# [9] = target: T6, ELK3 (Homo sapiens, UniProt P41970 1-407); settings: protein: recombinant; tags: N-terminal GST; dsDNA, one strand shown
# T6 sequence: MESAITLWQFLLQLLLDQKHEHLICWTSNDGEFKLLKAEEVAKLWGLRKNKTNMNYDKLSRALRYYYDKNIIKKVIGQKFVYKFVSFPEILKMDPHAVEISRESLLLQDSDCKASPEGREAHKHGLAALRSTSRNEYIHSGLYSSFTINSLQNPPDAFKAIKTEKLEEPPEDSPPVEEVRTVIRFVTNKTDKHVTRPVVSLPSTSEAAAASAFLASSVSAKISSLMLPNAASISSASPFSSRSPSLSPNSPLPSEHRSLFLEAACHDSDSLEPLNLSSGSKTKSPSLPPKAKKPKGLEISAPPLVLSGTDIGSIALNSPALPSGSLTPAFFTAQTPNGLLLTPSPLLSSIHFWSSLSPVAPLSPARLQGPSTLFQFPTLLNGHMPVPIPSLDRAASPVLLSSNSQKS
# How it was run: as §1
# [10] = target: T7, FEV (Homo sapiens, UniProt Q99581 1-238); settings: protein: recombinant; tags: N-terminal GST; dsDNA, one strand shown
# T7 sequence: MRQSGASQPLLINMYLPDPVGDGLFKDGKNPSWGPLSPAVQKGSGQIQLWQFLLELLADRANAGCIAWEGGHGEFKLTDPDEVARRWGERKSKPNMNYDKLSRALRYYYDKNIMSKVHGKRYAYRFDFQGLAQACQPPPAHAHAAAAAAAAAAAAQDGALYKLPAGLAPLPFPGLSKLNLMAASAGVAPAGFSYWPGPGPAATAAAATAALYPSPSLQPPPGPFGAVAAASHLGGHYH
# How it was run: as §1
# [11] = target: ETV5 (Homo sapiens, UniProt P41161 1-510); settings: protein: recombinant; tags: N-terminal GST; dsDNA, one strand shown
# How it was run: as §1
# [12] = target: HSF1 (Homo sapiens, UniProt Q00613 1-529); settings: protein: recombinant; tags: N-terminal GST; chain copies: 3; dsDNA, one strand shown
# How it was run: as §1
# [13] = target: T8, SPIC (Homo sapiens, UniProt Q8N5J4 1-248); settings: protein: recombinant; tags: N-terminal GST; dsDNA, one strand shown
# T8 sequence: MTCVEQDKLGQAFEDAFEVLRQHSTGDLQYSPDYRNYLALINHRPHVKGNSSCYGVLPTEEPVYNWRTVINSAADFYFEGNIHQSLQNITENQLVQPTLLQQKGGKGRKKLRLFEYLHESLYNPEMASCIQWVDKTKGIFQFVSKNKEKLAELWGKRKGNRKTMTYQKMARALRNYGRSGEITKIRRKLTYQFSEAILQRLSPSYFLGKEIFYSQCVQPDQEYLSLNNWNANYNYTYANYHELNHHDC
# How it was run: as §1
# [14] = target: ELF4 (Homo sapiens, UniProt Q99607 1-663); settings: protein: recombinant; tags: N-terminal GST; dsDNA, one strand shown
# How it was run: as §1
# [15] = target: T9, ELK4 (Homo sapiens, UniProt P28324-2 1-405); settings: protein: recombinant; tags: N-terminal GST; dsDNA, one strand shown
# T9 sequence: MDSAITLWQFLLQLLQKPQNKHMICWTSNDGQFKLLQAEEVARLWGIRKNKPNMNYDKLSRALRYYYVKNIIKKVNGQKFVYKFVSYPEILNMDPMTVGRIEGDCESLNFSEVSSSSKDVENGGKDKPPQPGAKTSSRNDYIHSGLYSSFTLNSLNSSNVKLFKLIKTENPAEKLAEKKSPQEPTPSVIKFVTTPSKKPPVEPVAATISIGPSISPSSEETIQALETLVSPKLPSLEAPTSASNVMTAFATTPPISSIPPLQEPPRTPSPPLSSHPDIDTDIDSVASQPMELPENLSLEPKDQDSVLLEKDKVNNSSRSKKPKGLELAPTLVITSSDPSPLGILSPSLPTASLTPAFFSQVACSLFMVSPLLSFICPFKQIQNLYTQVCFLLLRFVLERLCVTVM
# How it was run: as §1
# [16] = target: T10, ETV2 (Homo sapiens, UniProt O00321 1-342); settings: protein: recombinant; tags: N-terminal GST; dsDNA, one strand shown
# T10 sequence: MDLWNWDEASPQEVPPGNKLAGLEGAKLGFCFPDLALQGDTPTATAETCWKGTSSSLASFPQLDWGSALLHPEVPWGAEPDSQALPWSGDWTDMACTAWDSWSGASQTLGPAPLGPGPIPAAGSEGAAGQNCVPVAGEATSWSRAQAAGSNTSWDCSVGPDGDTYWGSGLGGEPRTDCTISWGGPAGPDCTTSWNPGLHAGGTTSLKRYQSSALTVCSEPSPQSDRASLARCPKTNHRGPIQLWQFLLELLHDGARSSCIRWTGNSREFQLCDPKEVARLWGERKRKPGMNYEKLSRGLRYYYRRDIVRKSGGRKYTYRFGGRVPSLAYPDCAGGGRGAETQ
# How it was run: as §1
# [17] = target: T11, ELF3 (Homo sapiens, UniProt P78545 1-371); settings: protein: recombinant; tags: N-terminal GST; dsDNA, one strand shown
# T11 sequence: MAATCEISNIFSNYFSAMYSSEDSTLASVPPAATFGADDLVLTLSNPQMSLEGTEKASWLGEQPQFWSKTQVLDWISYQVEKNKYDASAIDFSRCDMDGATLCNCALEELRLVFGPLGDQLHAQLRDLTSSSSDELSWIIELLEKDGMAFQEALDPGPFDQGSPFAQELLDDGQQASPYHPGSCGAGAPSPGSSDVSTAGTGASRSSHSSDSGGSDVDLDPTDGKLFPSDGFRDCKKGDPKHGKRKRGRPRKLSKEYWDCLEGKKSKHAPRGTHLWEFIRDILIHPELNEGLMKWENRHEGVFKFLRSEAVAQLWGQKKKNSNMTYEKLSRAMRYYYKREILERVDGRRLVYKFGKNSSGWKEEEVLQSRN
# How it was run: as §1
# [18] = target: CRX (Homo sapiens, UniProt O43186 1-299); settings: protein: recombinant; tags: N-terminal GST; dsDNA, one strand shown
# How it was run: as §1
# [19] = target: ETV1 (Homo sapiens, UniProt P50549 1-477); settings: protein: recombinant; tags: N-terminal GST; dsDNA, one strand shown
# How it was run: as §1
# HSF1, sequence (Q00613 whole entry): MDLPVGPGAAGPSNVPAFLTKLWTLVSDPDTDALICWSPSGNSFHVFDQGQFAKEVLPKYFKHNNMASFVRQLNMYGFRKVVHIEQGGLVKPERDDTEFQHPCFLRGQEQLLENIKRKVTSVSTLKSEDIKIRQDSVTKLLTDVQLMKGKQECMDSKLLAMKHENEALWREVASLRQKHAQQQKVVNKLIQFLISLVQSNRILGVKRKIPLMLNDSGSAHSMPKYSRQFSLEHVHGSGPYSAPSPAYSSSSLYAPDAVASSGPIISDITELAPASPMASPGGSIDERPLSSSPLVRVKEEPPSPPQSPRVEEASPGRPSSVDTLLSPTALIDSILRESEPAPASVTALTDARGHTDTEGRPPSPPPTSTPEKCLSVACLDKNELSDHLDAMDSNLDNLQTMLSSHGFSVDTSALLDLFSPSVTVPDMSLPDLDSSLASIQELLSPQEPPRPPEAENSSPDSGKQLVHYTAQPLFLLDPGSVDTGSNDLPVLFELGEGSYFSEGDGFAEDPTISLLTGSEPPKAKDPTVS
# ELF1, sequence (P32519 whole entry): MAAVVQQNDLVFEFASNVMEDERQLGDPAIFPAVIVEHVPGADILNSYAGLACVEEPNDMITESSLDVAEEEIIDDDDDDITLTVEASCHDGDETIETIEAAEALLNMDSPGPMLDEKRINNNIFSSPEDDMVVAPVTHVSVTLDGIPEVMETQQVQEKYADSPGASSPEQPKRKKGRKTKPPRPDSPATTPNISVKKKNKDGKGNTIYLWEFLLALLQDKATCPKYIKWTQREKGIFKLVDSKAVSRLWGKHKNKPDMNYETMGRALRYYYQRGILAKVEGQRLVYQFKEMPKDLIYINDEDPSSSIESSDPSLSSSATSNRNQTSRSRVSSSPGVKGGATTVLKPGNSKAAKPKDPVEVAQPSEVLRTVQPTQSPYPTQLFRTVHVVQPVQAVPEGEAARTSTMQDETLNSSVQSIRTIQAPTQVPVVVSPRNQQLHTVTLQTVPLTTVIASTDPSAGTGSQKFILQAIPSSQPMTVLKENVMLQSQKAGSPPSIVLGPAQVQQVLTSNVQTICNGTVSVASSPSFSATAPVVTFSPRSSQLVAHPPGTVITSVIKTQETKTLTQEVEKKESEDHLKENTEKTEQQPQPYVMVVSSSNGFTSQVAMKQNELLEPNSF
# SPIB, sequence (Q01892 whole entry): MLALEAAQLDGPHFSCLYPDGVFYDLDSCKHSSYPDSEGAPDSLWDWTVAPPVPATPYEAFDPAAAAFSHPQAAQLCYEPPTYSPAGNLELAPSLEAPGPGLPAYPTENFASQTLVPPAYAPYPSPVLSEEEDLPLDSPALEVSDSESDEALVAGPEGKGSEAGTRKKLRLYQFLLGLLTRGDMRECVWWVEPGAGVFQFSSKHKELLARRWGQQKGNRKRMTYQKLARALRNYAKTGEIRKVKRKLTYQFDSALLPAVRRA
# CRX, sequence (O43186 whole entry): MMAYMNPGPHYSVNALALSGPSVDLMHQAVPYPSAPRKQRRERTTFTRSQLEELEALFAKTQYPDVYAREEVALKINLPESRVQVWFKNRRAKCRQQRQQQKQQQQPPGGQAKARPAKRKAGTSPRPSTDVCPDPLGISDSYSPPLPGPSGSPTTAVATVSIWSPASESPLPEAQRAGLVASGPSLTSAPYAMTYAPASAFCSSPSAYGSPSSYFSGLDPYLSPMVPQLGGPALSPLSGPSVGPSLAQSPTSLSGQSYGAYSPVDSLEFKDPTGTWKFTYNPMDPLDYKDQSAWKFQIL
# ETV5, sequence (P41161 whole entry): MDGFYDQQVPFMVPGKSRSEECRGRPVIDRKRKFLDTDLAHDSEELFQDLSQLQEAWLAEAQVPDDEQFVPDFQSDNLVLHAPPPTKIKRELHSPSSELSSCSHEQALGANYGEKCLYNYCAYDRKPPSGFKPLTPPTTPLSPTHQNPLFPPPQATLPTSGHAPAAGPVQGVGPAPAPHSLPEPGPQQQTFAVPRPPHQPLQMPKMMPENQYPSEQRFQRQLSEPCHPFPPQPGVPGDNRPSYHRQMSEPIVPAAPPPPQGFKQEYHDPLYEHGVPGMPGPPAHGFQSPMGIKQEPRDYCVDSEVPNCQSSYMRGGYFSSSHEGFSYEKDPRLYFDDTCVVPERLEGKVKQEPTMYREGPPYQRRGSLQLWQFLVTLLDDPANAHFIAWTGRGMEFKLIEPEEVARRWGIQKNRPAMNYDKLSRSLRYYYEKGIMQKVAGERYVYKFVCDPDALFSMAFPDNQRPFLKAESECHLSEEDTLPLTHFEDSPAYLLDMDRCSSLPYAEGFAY
# ELF4, sequence (Q99607 whole entry): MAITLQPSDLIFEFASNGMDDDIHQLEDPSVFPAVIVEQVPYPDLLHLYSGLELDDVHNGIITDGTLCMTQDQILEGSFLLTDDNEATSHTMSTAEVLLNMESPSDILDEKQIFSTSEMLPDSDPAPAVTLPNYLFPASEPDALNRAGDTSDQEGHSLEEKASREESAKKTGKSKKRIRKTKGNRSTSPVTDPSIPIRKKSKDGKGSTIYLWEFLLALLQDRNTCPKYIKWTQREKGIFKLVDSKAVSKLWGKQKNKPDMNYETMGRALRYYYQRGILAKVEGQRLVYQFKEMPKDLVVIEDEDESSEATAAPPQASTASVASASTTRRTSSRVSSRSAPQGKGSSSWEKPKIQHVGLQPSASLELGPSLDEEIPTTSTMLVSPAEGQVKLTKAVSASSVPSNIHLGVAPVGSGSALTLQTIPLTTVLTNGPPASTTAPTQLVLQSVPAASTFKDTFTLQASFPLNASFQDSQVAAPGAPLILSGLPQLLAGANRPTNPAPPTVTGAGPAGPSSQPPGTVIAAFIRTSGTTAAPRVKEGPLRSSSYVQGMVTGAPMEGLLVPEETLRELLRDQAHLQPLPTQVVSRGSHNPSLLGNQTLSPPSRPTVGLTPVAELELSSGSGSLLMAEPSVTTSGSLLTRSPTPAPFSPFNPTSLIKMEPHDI
# ETV1, sequence (P50549 whole entry): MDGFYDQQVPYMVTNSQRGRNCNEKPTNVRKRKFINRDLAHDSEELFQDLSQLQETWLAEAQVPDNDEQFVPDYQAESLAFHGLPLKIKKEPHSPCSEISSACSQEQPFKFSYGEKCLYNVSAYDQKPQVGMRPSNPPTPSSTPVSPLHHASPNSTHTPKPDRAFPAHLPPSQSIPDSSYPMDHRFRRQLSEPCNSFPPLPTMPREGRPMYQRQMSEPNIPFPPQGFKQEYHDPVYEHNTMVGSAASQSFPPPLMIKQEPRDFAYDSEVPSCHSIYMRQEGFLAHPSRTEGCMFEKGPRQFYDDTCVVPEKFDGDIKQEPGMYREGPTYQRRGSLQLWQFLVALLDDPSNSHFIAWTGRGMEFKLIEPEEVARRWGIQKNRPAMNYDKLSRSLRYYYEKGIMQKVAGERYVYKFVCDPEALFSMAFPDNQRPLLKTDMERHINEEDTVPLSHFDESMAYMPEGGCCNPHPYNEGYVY
sequence,measurement,setting,value
CAAATA,binding signal,[1],"1.04 fold enrichment (6-mer frequency, TF over GST control)"
same,binding signal,[2],"1.13 fold enrichment (6-mer frequency, TF over GST control)"
same,binding signal,[3],"1.18 fold enrichment (6-mer frequency, TF over GST control)"
same,binding signal,[4],"1.19 fold enrichment (6-mer frequency, TF over GST control)"
same,binding signal,[5],"1.17 fold enrichment (6-mer frequency, TF over GST control)"
same,binding signal,[6],"1.14 fold enrichment (6-mer frequency, TF over GST control)"
same,binding signal,[7],"1.14 fold enrichment (6-mer frequency, TF over GST control)"
same,binding signal,[8],"1.19 fold enrichment (6-mer frequency, TF over GST control)"
same,binding signal,[9],"1.11 fold enrichment (6-mer frequency, TF over GST control)"
same,binding signal,[10],"1.14 fold enrichment (6-mer frequency, TF over GST control)"
same,binding signal,[11],"1.14 fold enrichment (6-mer frequency, TF over GST control)"
same,binding signal,[12],"1.14 fold enrichment (6-mer frequency, TF over GST control)"
same,binding signal,[13],"1.09 fold enrichment (6-mer frequency, TF over GST control)"
same,binding signal,[14],"1.16 fold enrichment (6-mer frequency, TF over GST control)"
same,binding signal,[15],"1.02 fold enrichment (6-mer frequency, TF over GST control)"
same,binding signal,[16],"1.06 fold enrichment (6-mer frequency, TF over GST control)"
same,binding signal,[17],"1.4 fold enrichment (6-mer frequency, TF over GST control)"
same,binding signal,[18],"1.24 fold enrichment (6-mer frequency, TF over GST control)"
same,binding signal,[19],"1.12 fold enrichment (6-mer frequency, TF over GST control)"
